Here are results for 37 compounds from PubChem BioAssay (EPA / NIEHS).

Each structure is given as a SMILES string. Results filed as inconclusive are left out. Calls of active or inactive are those of the source. Rule for the calls: active = hit-call score of the fitted dose curve at least 0.9, where 1 is the maximum; inconclusive = response in the unintended direction; inactive = score below 0.9.

A short description of this experiment: ACEA_ER_80hr: ACEA Biosciences xCELLigence Real-Time Cell Analysis on Estrogen Receptor Agonism for Proliferation (AID 2282667). The following applies: T47D proliferation, impedance (xCELLigence), 80 h. The method in brief: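 T-47D cells monitored by electrical impedance (xCELLigence) with compound present throughout; 80 h timepoint, positive-direction fitting versus DMSO. Eight-point 1:4 dilutions from 100 uM final, duplicate plates.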
Usually AC50 stands for the concentration at which the activity in the assay is half-maximal. In the case of `CC(O)CNCC(C)O` (configuration not stated), the AC50 was 13100 nM (active). As for `O=S(=O)(O)c1cc(S(=O)(=O)O)c2c(N=Nc3ccccc3)c(O)ccc2c1`, the compound was classed as inactive.

As for `CC(=O)C1C(=O)C=C(C)OC1=O` (configuration not stated), the compound was classed as inactive.

As for `CC(C)C(=O)OCC=Cc1ccccc1`, the compound was classed as inactive. Regarding `O=C1Cc2ccccc2C1`, the result was inactive.

Take `CC/C=C/CCCCCCCCCCOC(C)=O`: the call was inactive. Same read-out and setting: the entry for `CC1(C)CC(=O)CC(C)(C)N1` is “inactive”; for `CC(C)CCCC(C)(C)O` it is “inactive”; for `CN(C)C(=O)Nc1ccccc1` it is “inactive”. Regarding `CC(=N[Si](C)(C)C)O[Si](C)(C)C`, the half-maximal activity concentration (AC50) was 60.3 nM (active). Turning to `O=C(O)c1cc2ccccc2cc1O`, the outcome was inactive. On the same count and under the same terms, the entry for `CCCCOCCOCCO` is “inactive”. In the case of `CC(C)=CC(=O)O`, the concentration at half-maximal activity (AC50) is 3270 nM (active). On to `CCCC[N+](C)(CCCC)CCCC`, for which the compound was called inactive. On to `COc1ccc2[nH]cc(CCNC(C)=O)c2c1`, for which the outcome was inactive. Same read-out and setting: the entry for `CC(C)(CO)CO` is “inactive”.

For `CC(C)Cc1ccc(C(C)C(=O)O)cc1` (configuration not stated), the compound was called inactive. Consider `[Cl][Dy]([Cl])[Cl]`, for which the AC50 is 43 nM (active). For the compound `CCCCOCCOCCOCCO`, the result was inactive. On the same count and under the same terms, the entry for `CCCCCCC(O)CCOC(C)=O` (configuration not stated) is “inactive”; for `C1CCCNCC1` it is “inactive”; for `O=C1CCC(=O)N1` it is “inactive”. On to `CCCCCC(=O)O[C@]1(C(C)=O)CC[C@H]2[C@@H]3CCC4=CC(=O)CC[C@]4(C)[C@H]3CC[C@@]21C`, for which the half-maximal activity concentration (AC50) was 5.01 nM (active). Regarding `C=C1CC/C=C(\C)CC[C@@H]2[C@@H]1CC2(C)C`, the outcome was inactive. On to `CC1=CCC(=C(C)C)CC1`, for which the compound was classed as inactive.

As for `CCCCCC#CC(=O)OC`, the call was inactive. In the case of `O=C(OCc1ccccc1)c1ccccc1O`, the outcome was inactive. Same read-out and setting: as for `FC(F)(F)c1ccc(Cl)c(Cl)c1`, the entry is “inactive”; as for `CC1(C)[C@H](C=C(Cl)Cl)[C@H]1C(=O)OCc1cccc(Oc2ccccc2)c1`, “inactive”; as for `C=C(C)C(N)=O`, “inactive”. On to `COc1ccccc1O`, for which the call was inactive.

Turning to `CCCCOCC(C)OCC(C)O` (configuration not stated), the call was inactive. Regarding `CCCCCCCCCCO[C@@H]1O[C@H](CO)[C@@H](O)[C@H](O)[C@H]1O`, the compound was called inactive. On to `C=C(F)C(=O)OC(C(F)(F)F)C(F)(F)F`, for which the call was inactive. Still for that read-out and setting: as for `CCCC1CCOC(C)S1` (configuration not stated), the entry is “inactive”; as for `CCCC1CCC(=O)CC1`, “inactive”; as for `CC/C=C\C#N`, “inactive”.
